Results from PubChem BioAssay (NCATS).
Inconclusive results are not listed. Where a call stands in place of a potency, no number is given. A number with no mark means an inactive call. Calls of active or inactive are those of the source. Calls come from the whole dose curve; as a rule, active = well fitted cell-killing curve with a large enough effect; inconclusive = small, poorly fitted or top-dose-only effect, or effect the other way; inactive = flat fitted curve, though single readings scatter.

Tests used:
[1] = tested on: Tov-21-G; assay: Primary qHTS to identify gynecologic anti-cancer compounds using libraries of approved drugs and bioactive compounds (AID 1345084); conditions: Gynecologic cancer cell panel viability, ATPlite luminescence, 48 h; series mostly up to 57.5 µM; note: nearly all actives have a fitted effect of over 55% in size
Procedure, shortened: (§1)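 Luminescence from the ATPlite ATP-monitoring reagent indicates viable cell number; lower signal means cytotoxicity. Cells received compound 16 h after seeding and were exposed for 48 h across five concentrations.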

[2] = tested on: Tov112D; assay: as above; conditions: Gynecologic cancer cell panel viability, ATPlite luminescence, 48 h; series mostly up to 57.5 µM
Procedure, shortened: as §1

**Q.** With `Nc1c(-c2ccccc2)nc(Cl)c2c(O)n[nH]c(=O)c12` as the compound, how does the Potency [1] read?
**A.** inactive

**Q.** And the Potency [2]?
**A.** inactive

**Q.** For `O=C(Nc1ccccc1)Nc1ccc(-c2ccc(C(=O)C3CCCC3C(=O)O)cc2)cc1` (stereo not given), which Potency [1] is on record?
**A.** inactive

**Q.** What about the Potency [2] of the same compound?
**A.** inactive

**Q.** With `Cc1c(Cc2ccc3ccccc3n2)c2cc(F)ccc2n1CC(=O)O` as the compound, how does the Potency [1] read?
**A.** inactive

**Q.** And the Potency [2]?
**A.** inactive

**Q.** For `Fc1ccccc1-c1nc2ccn(Cc3ccc(-c4ccc(C(F)(F)F)cc4C(F)(F)F)nn3)cc-2n1`, which Potency [1] is on record?
**A.** inactive

**Q.** And the Potency [2]?
**A.** inactive

**Q.** Which Potency [1] does the source give for `CC(C)=CCC/C(C)=C/CO[C@@H]1O[C@H](CO[C@@H]2O[C@@H](CO)[C@H](O)[C@H]2O)[C@@H](O)[C@H](O)[C@H]1O` here?
**A.** inactive

**Q.** And the Potency [2]?
**A.** inactive

**Q.** What does the source list for `CCOc1ccc(-c2cc(NC(=O)c3c(F)cccc3F)c(C(=O)O)s2)cc1`?
**A.** Potency [1]: inactive; Potency [2]: inactive

**Q.** For `C[C@@H]1CCC2C(C)(C)[C@H](O)[C@H](O)C[C@]2(C)[C@@]12Cc1c(O)cc3c(c1O2)CN(CCCC(=O)O)C3=O` (stereo not given in full), which Potency [1] is on record?
**A.** inactive

**Q.** What about the Potency [2] of the same compound?
**A.** inactive

**Q.** Which results are given for `COC1OC(=O)C2=C1C1(C)CCCC(C)(C)C1CC2O` (stereo not given)?
**A.** Potency [1]: inactive; Potency [2]: inactive

**Q.** `COC(=O)C1=CO[C@@H](O[C@@H]2O[C@H](CO)[C@@H](O)[C@H](O)[C@H]2O)[C@H]2[C@@H]1[C@H](O)[C@H](O)[C@]2(C)O` was tested. Which Potency [1] did it give?
**A.** inactive

**Q.** And the Potency [2]?
**A.** inactive

**Q.** Which Potency [1] does the source give for `C[C@@H]1C(=O)O[C@H]2[C@H]1CC[C@@]1(C)C(=O)C=C[C@@](C)(O)[C@H]21` here?
**A.** inactive

**Q.** What about the Potency [2] of the same compound?
**A.** inactive

**Q.** How did the Potency [1] turn out when `C=C1CCC2[C@@](C)(C(=O)O)CCC[C@@]2(C)[C@@H]1CCc1ccoc1` (stereo not given in full) was run?
**A.** inactive

**Q.** What about the Potency [2] of the same compound?
**A.** inactive

**Q.** For `COC(=O)[C@H](Cc1ccc([N+](=O)[O-])cc1)NC(=O)c1cccc2ccccc12`, which Potency [1] is on record?
**A.** inactive

**Q.** What about the Potency [2] of the same compound?
**A.** inactive

**Q.** Which activity change, negative = cytotoxicity [1] does the source give for `C/C=C(\C)C(=O)OC[C@H]1O[C@@H](O[C@H]2[C@@H](O[C@H]3O[C@H](CO)[C@@H](O)[C@H](O)[C@H]3O[C@@H]3O[C@H](CO)[C@@H](O)[C@H](O)[C@H]3O)O[C@H](COC(=O)/C(C)=C/C)[C@@H](O)[C@@H]2O)[C@H](O)[C@@H](O)[C@@H]1O` here?
**A.** -10% [at 11.6 µM]

**Q.** And the activity change, negative = cytotoxicity [2]?
**A.** -8.88% [at 11.6 µM]

**Q.** How did the Potency [1] turn out when `C=C[C@H]1[C@H](O[C@@H]2O[C@H](CO)[C@@H](O)[C@H](O)[C@H]2O)OC=C2C(=O)N3Cc4c([nH]c5ccccc5c4=O)[C@@H]3C[C@H]21` was run?
**A.** inactive

**Q.** What about the Potency [2] of the same compound?
**A.** inactive

**Q.** With `CC1CCC2(NC1)OC1C(O)C3C4CCC5CC(O[C@@H]6O[C@H](CO)[C@@H](O)[C@H](O)[C@H]6O[C@@H]6O[C@@H](C)[C@H](O)[C@@H](O)[C@H]6O)CCC5(C)C4CCC3(C)C1C2C` (stereo not given in full) as the compound, how does the Potency [1] read?
**A.** inactive

**Q.** And the Potency [2]?
**A.** inactive

**Q.** For `OC[C@@]1(O)CO[C@@H](OC[C@H]2O[C@@H](OCc3ccccc3)[C@H](O)[C@@H](O)[C@@H]2O)[C@@H]1O`, which Potency [1] is on record?
**A.** inactive

**Q.** And the Potency [2]?
**A.** inactive

**Q.** Which Potency [1] does the source give for `CC1=CC(=O)CC(C)(C)[C@@]1(O)/C=C/C(C)O[C@@H]1O[C@H](CO)[C@@H](O)[C@H](O)[C@H]1O` (stereo not given in full) here?
**A.** inactive

**Q.** What about the Potency [2] of the same compound?
**A.** inactive

**Q.** Which results are given for `C=C(C)[C@H]1CC[C@]2(C(=O)O)CC[C@]3(C)C(CCC4[C@@]5(C)CCC(=O)C(C)(C)C5CC[C@]43C)C12` (stereo not given in full)?
**A.** Potency [1]: inactive; Potency [2]: inactive

**Q.** What does the source list for `O=C(/C=C/N1C[C@@H]2C[C@@H]1CN2c1ccccn1)c1ccccc1O`?
**A.** Potency [1]: inactive; Potency [2]: inactive

**Q.** `c1ccc2c(Nc3nnc(-c4ccncc4)s3)cccc2c1` was tested. Which Potency [2] did it give?
**A.** inactive

**Q.** With `C=C(CO)C(=O)O[C@H]1C[C@@]23O[C@@H]2CC/C(=C/[C@H]2OC(=O)C(=C)[C@H]12)CO[C@H]3O` as the compound, how does the Potency [1] read?
**A.** inactive

**Q.** And the Potency [2]?
**A.** inactive

**Q.** For `Cc1c(-c2ccc3c(c2)OCO3)oc2ccc(C(O)C(C)O)cc12` (stereo not given), which Potency [2] is on record?
**A.** inactive

**Q.** With `O=C(COCC(=O)N1CCN(C(c2ccccc2)c2ccccc2)CC1)Nc1ccc(Cl)cc1C(=O)O` as the compound, how does the Potency [1] read?
**A.** inactive

**Q.** What about the Potency [2] of the same compound?
**A.** inactive

**Q.** Which Potency [1] does the source give for `CC(=O)OC12CC(C)C(O)C1/C=C(/COC1OC(CO)C(O)C(O)C1O)CCC1C(/C=C(\C)C2=O)C1(C)C` (stereo not given) here?
**A.** inactive

**Q.** What about the Potency [2] of the same compound?
**A.** inactive

**Q.** Which results are given for `C/C=C(/C)C(=O)OC1C2OC2C2(CO2)C2C3OC(=O)C(C)C3CCC12C` (stereo not given)?
**A.** Potency [1]: inactive; Potency [2]: inactive

**Q.** Which results are given for `COC(=O)c1cc(OC)cc(OC)c1C(=O)c1c(OC)cc2c(c1O)C1CCC(O)C(C)(O2)O1` (stereo not given)?
**A.** Potency [1]: inactive; Potency [2]: inactive

**Q.** How did the Potency [2] turn out when `NC(=O)[C@@H]1CC[C@H](c2ccc(OCc3ccccc3F)cc2)N1` was run?
**A.** inactive

**Q.** `CCCN(CCN1CCN(c2ccccc2OC)CC1)C1CCc2ncsc2C1` (stereo not given) was tested. Which Potency [1] did it give?
**A.** inactive

**Q.** And the Potency [2]?
**A.** inactive

**Q.** How did the Potency [1] turn out when `C#CCCCn1cc(-c2cccc3c2N[C@@H](C)CC(=O)N3)cn1` was run?
**A.** inactive

**Q.** And the Potency [2]?
**A.** inactive

**Q.** With `Cc1cc(Cn2cnc3c2CC(C(=O)O)N(C(=O)C(c2ccccc2)c2ccccc2)C3)ccc1N(C)C` (stereo not given) as the compound, how does the Potency [1] read?
**A.** inactive

**Q.** What about the Potency [2] of the same compound?
**A.** inactive

**Q.** With `COCCN1CCC(C(=O)NO)(S(=O)(=O)c2ccc(Oc3ccc(OC(F)(F)F)cc3)cc2)CC1` as the compound, how does the Potency [1] read?
**A.** inactive

**Q.** What about the Potency [2] of the same compound?
**A.** inactive

**Q.** `C=C[C@@](C)(CCC=C(C)C)O[C@@H]1O[C@H](CO[C@@H]2OC[C@H](O)[C@H](O)[C@H]2O)[C@@H](O)[C@H](O)[C@H]1O` was tested. Which Potency [1] did it give?
**A.** inactive

**Q.** And the Potency [2]?
**A.** inactive

**Q.** How did the activity change, negative = cytotoxicity [1] turn out when `C[C@@H]1CC[C@]2(C(=O)O[C@@H]3O[C@H](CO[C@@H]4O[C@H](CO)[C@@H](O)[C@H](O)[C@H]4O)[C@@H](O)[C@H](O)[C@H]3O)CC[C@]3(C)C(=CCC4[C@@]5(C)CC[C@H](O)[C@](C)(C(=O)O)C5CC[C@]43C)[C@@H]2[C@]1(C)O` (stereo not given in full) was run?
**A.** 4.06% [at 11.6 µM]

**Q.** And the activity change, negative = cytotoxicity [2]?
**A.** -2.64% [at 11.6 µM]

**Q.** Which activity change, negative = cytotoxicity [1] does the source give for `CC(=O)O[C@@H]1[C@H](O[C@@H]2O[C@H](CO)[C@@H](O)[C@H](O)[C@H]2O)[C@@H](O[C@@H]2O[C@@H](C)[C@H](O)[C@@H](O[C@@H]3O[C@H](CO)[C@@H](O)[C@H](O)[C@H]3O)[C@H]2O)[C@H](OC(=O)[C@]23CCC(C)(C)C[C@H]2C2=CCC4[C@@]5(C)C[C@H](O)[C@H](O[C@@H]6O[C@H](C(=O)O)[C@@H](O)[C@H](O)[C@H]6O)[C@@](C)(C(=O)O)C5CC[C@@]4(C)[C@]2(C)CC3)O[C@@H]1C` (stereo not given in full) here?
**A.** 0.569% [at 6.55 µM]

**Q.** And the activity change, negative = cytotoxicity [2]?
**A.** 7.58% [at 6.55 µM]

**Q.** How did the Potency [1] turn out when `COc1cc(C(=O)OC[C@H]2O[C@@H](OC(C)(C)C(=O)O)[C@H](O)[C@@H](O)[C@@H]2O)cc(OC)c1O` was run?
**A.** inactive

**Q.** And the Potency [2]?
**A.** inactive

**Q.** Which Potency [1] does the source give for `COc1cc(C2CC(=O)Nc3c2cc(Br)c2ccccc32)cc(OC)c1OC` (stereo not given) here?
**A.** inactive

**Q.** What about the Potency [2] of the same compound?
**A.** inactive

**Q.** Which results are given for `C=C1CC23CC1CCC2C12OC(=O)C(C)(C(O)C(O)C1O)C2C3C(=O)O` (stereo not given)?
**A.** Potency [1]: inactive; Potency [2]: inactive

**Q.** With `C[C@@H]1O[C@@H](O[C@@H]2\C=C/C=C\C=C/C=C\C[C@H](C)OC(=O)/C=C\[C@H]3O[C@@H]3C[C@H](O)C[C@]3(O)C[C@@H](O)[C@@H](C(=O)O)[C@H](C2)O3)[C@H](O)[C@H](N)[C@@H]1O` as the compound, how does the Potency [1] read?
**A.** inactive

**Q.** And the Potency [2]?
**A.** inactive

**Q.** For `Cc1c(C)c(NCC(=O)N(C)C2CCN(Cc3ccc(C(N)=O)cc3)CC2)c(C)c(C)c1N`, which Potency [1] is on record?
**A.** inactive

**Q.** And the Potency [2]?
**A.** inactive

**Q.** For `CCOC(=O)CSc1nc2c(sc3ccccc32)c(=O)n1CCCN1CCCC1`, which Potency [1] is on record?
**A.** inactive

**Q.** And the Potency [2]?
**A.** inactive

**Q.** What does the source list for `C=C1C2(C)CC3C4(C)C=CC(=O)OC(C)(C)C4CCC3(C)C1(C(=O)OC)C(=O)C(C)(O)C2=O` (stereo not given)?
**A.** Potency [1]: inactive; Potency [2]: inactive

**Q.** Which results are given for `COc1cccc(OC)c1-c1cc(C(=O)N[C@@H](CC(C)C)C(=O)O)nn1-c1ccnc2cc(Cl)ccc12`?
**A.** Potency [1]: inactive; Potency [2]: inactive

**Q.** For `CC(NC(=O)[C@H](Cc1ccccc1)NC(=O)OCc1ccccc1)C(=O)CF` (stereo not given in full), which Potency [1] is on record?
**A.** inactive

**Q.** What about the Potency [2] of the same compound?
**A.** inactive

**Q.** `O=C(/C=C/C=C/c1ccc2c(c1)OCO2)N1CCCCC1` was tested. Which Potency [2] did it give?
**A.** inactive

**Q.** How did the Potency [1] turn out when `COc1ccccc1Oc1c(NS(=O)(=O)c2ccc(C)cn2)nc(-c2ccncc2)nc1OC` was run?
**A.** inactive

**Q.** And the Potency [2]?
**A.** inactive

**Q.** How did the Potency [1] turn out when `O=C(O)Cn1nnc(-c2ccc(CN(CCCCOc3ccc(CN4CCCC4)cc3)CCc3ccccc3)cc2)n1` was run?
**A.** inactive

**Q.** And the Potency [2]?
**A.** inactive

**Q.** Which results are given for `Cc1occc1C(=O)n1ccnc1`?
**A.** Potency [1]: inactive; Potency [2]: inactive
